Records with an inconclusive call do not appear. Where a call stands in place of a potency, no number is given. Calls of active or inactive are those of the source. The call rests on the fitted dose curve; in most records, active means well fitted curve in the direction sought with a large enough effect; inconclusive means small, poorly fitted or top-dose-only effect, or another doubt; inactive means no such curve, though single readings can be large; an effect the other way counts as inactive or inconclusive.

Sequence of Protein phosphatase 1D (Homo sapiens) (O15297 whole entry, looked up): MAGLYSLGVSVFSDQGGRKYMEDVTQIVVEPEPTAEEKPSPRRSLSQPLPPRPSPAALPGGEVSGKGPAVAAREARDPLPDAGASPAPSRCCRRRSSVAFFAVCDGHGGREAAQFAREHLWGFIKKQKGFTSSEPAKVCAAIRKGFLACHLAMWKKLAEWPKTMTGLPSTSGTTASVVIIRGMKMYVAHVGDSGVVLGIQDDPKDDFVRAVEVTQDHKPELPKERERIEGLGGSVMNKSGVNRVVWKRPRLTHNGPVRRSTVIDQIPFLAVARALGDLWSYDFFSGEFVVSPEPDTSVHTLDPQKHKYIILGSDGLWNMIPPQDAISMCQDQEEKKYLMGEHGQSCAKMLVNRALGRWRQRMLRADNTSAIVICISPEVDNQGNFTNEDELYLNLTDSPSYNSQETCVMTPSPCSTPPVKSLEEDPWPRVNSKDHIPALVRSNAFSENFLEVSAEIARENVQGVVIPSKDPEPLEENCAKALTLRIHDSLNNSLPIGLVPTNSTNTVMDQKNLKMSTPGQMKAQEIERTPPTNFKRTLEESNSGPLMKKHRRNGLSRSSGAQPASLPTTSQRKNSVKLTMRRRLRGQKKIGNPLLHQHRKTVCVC

Tested on in the first experiment: not listed separately
Briefly: qHTS to identify inhibitors of the type 1 interferon - major histocompatibility complex class I in skeletal muscle: primary screen against the NCATS Pharmaceutical Collection (AID 1347407).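 Further: luminescence of HiBiT knocked into endogenous HLA-B as interferon-induced MHC class I level.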 The conditions noted are these: human skeletal muscle cells, IFN-b-induced MHC-I HiBiT luminescence, 24 h; series mostly up to 45.9 µM. An outline of the steps: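 HLA-B HiBiT myoblasts, dexamethasone-free growth medium + 4 ng/ml IFN-b; compounds pinned 1 h after seeding, […] from 46 uM; 24 h, 37 C, 5% CO2; lytic HiBiT detection, 10 min RT, luminescence.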
As to `Cc1ccc(N)cc1O`, the molecule was called inactive. Consider `Nc1ccccc1N`, for which the outcome was inactive. Turning to `CCOCCOC(=O)/C=C/c1ccc(OC)cc1`, the molecule was called inactive. In the case of `O=C(O)c1ccccc1NCCc1ccccc1`, the result was inactive. With `O=C(O)c1c(O)c(-c2ccccc2)nc2ccccc12`, the outcome was inactive.

Tested on in the next experiment: not listed separately
Briefly: qHTS to identify inhibitors of the type 1 interferon - major histocompatibility complex class I in skeletal muscle: primary screen against the NCATS Mechanism Interrogation Plate v5.0 (MIPE) Libary (AID 1347411). Further: nearly all actives have a fitted effect of over 65% in size. Further: potency means the concentration at half of the fitted maximal effect. Conditions: iHSKM cells + IFN-b, HiBiT-tagged MHC-I luminescence, 24 h; series mostly up to 45.8 µM. Summed up:
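Luminescence from CRISPR HiBit-tagged endogenous HLA-B in human myoblasts reported MHC class I level after 24 h of IFN-beta (4 ng/ml) plus compound. Compounds ran as 11-point 1:3 series, top 46 uM final.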
In general terms: Quantitative high-throughput screening tests each substance at several concentrations.
On to `COc1cc2ncnc(Nc3ccc(F)c(Cl)c3)c2cc1NC(=O)/C=C/CN1CCCCC1`, for which the Potency is 7.39 µM (active). Regarding `CC(C)c1cc(CNc2nc(Nc3cc(C4CC4)[nH]n3)cc(N3CCN(C)CC3)n2)on1`, the Potency was 0.523 µM (active).

With `COCCOc1ccc(N2CCN(CCn3ncc4c3nc(N)n3nc(-c5ccco5)nc43)CC2)cc1`, the Potency entry is “inactive”. Consider `CC[C@H](NC(=O)[C@H](CS(=O)(=O)CC1CC1)N[C@@H](c1ccc(F)cc1)C(F)(F)F)C(=O)C(=O)NC1CC1`, for which the Potency result is “inactive”.

As to `O=C(/C=C/c1cccc(S(=O)(=O)Nc2ccccc2)c1)NO`, the Potency was 2.34 µM (active). Regarding `COc1ccc(N(C)c2nc(C)nc3ccccc23)cc1`, the Potency result is “inactive”. As for `Cc1[nH]nc(C(F)(F)F)c1Cc1sc2c(c1C(=O)N1C[C@](C)(O)CO1)c(=O)n(C)c(=O)n2C(C)C`, the Potency entry is “inactive”. `CCN1CCN(Cc2ccc(Nc3ncc(F)c(-c4cc(F)c5nc(C)n(C(C)C)c5c4)n3)nc2)CC1`: the Potency was 10.4 µM (active).

Consider `O=C(O)c1ccc(CN2CCC(CN[C@@H]3C[C@H]3c3ccccc3)CC2)cc1`, for which the Potency result was “inactive”. For the molecule `NC[C@@](O)(c1ccc(Cl)cc1)c1ccc(-c2cn[nH]c2)cc1`, the Potency is 7.39 µM (active). Still for that read-out and setting: then `CCOCc1nc2c(N)nc3ccccc3c2n1CC(C)(C)O`, with “inactive”; and `CCN1CCN(Cc2ccc(NC(=O)Nc3ccc(Oc4cc(NC)ncn4)cc3)cc2C(F)(F)F)CC1`, with 7.39 µM (active). `CCNC(=O)Nc1ncc(-c2cc(-c3c(C)cc(OC)cc3C)nc(-c3cnccn3)n2)s1`: the Potency entry was “inactive”.

On to `Cc1ccc(S(=O)(=O)Cc2nc(-c3ccc(C(=O)NCc4cccnc4)cc3)oc2C)cc1`, for which the Potency result is “inactive”. Regarding `Cc1ccc([N+](=O)[O-])cc1S(=O)(=O)N(C)/N=C/c1cnc2ccc(Br)cn12`, the Potency is 0.104 µM (active). `CCOc1cc(C(=O)N2CCC(N3CCN(C)CC3)CC2)ccc1Nc1ncc2c(n1)N(C1CCCC1)c1ccccc1C(=O)N2C`: the Potency is 23.4 µM (active).

Take `Cc1ccc(NC(=O)c2ccc(CN3CC[C@H](N(C)C)C3)c(C(F)(F)F)c2)cc1Nc1nccc(-c2cncnc2)n1`: the Potency was 16.1 µM (active).

Turning to `Nc1ccc(/C=C/C(=O)NCc2cc3cc(-c4ccc(C(=O)N5CCC(F)(F)CC5)cc4)cc(-c4ccc(F)cc4)c3o2)cn1`, the Potency result is “inactive”. For `CN(C)C/C=C/C(=O)Nc1cccc(C(=O)Nc2cccc(Nc3ncc(Cl)c(-c4c[nH]c5ccccc45)n3)c2)c1`, the Potency was 0.658 µM (active). `CC1=C(CO)C(=O)O[C@@H]([C@@H](C)[C@H]2CC[C@H]3[C@@H]4C[C@H]5O[C@]56[C@@H](O)C=CC(=O)[C@]6(C)[C@H]4CC[C@]23C)C1`: the Potency is 0.466 µM (active). Still for that read-out and setting: then `CC#CC(=O)N1CCC[C@H]1c1nc(-c2ccc(C(=O)Nc3ccccn3)cc2)c2c(N)nccn12`, with “inactive”. With `CCCN1CCN(c2ccc(C(=O)NC3(C(=O)NCC#N)CCCCC3)cc2)CC1`, the Potency entry was “inactive”. For `CCCCNc1ncc2c(-c3ccc(CN4CCN(C)CC4)cc3)cn(C3CCC(O)CC3)c2n1` (centres undefined), the Potency is 9.3 µM (active). The same measure, in the same setting: then `Cc1c(F)cc(C(=O)NC2CC2)cc1-c1c(F)cn2c(C(C)(C)C)nnc2c1F`, with “inactive”; and `CS(=O)(=O)N1CCC(NC(=O)c2[nH]ncc2NC(=O)c2c(Cl)cccc2Cl)CC1`, with 1.47 µM (active). On the same count and under the same terms, next, `FC(F)(F)c1ccc(Nc2nc(-c3c(C(F)(F)F)nc4ccccn34)cs2)cc1`: 4.66 µM (active). As to `C[C@H](Nc1ncnc2nc[nH]c12)c1cc2ccc(F)cc2nc1-c1ccccn1`, the Potency result is “inactive”.

Another experiment concerns the target Protein phosphatase 1D (Homo sapiens) (UniProt O15297). Briefly: RapidFire Mass Spectrometry qHTS Assay for Modulators of WT P53-Induced Phosphatase 1 (WIP1) (AID 1347424).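 Further: amount of dephosphorylated VEPPL-S-QETFS peptide product formed by WIP1.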 Further: potency means the concentration at half of the fitted maximal effect. Conditions: WIP1 dephosphorylation of phosphopeptide, RapidFire MS; series mostly up to 63 µM. An outline of the steps: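 RapidFire mass spectrometry measured dephosphorylated peptide after 5 min room-temperature reaction of 2 uM VEPPL-pS-QETFS with 10 nM WIP1 (50 mM Tris-HCl pH 7.5, 30 mM MgCl2, 0.1 mM EGTA, BSA), following 1 hr compound preincubation; 1 uM isotope-labelled product standard.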
Turning to `Cc1ccc(N)cc1O`, the Potency was 44.7 µM (active). As to `Nc1ccccc1N`, the Potency entry was “inactive”. Consider `CCOCCOC(=O)/C=C/c1ccc(OC)cc1`, for which the Potency result is “inactive”. For the molecule `O=C(O)c1ccccc1NCCc1ccccc1`, the Potency entry was “inactive”. For `O=C(O)c1c(O)c(-c2ccccc2)nc2ccccc12`, the Potency result was “inactive”.

The target is the same in a further experiment. Description: Rhodamine-PBP qHTS Assay for Modulators of WT P53-Induced Phosphatase 1 (WIP1) (AID 1347425). The conditions noted are these: recombinant WIP1, Rhodamine-PBP phosphate fluorescence, real-time; series mostly up to 57.5 µM. Summed up: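 WIP1 (5 nM final) was preincubated with compound for 1 hour at room temperature. It then dephosphorylated 10 uM VEPPL-pS-QETFS peptide in Tris-HCl pH 7.5 with 30 mM MgCl2. Released Pi was detected by 10 uM Rh-PBP fluorescence (ex 525/em 598 nm) read at 1-min intervals for 11 min, as delta f1 - f0.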
Turning to `Nc1ccccc1N`, the result was inactive. The same measure, in the same setting: then `CCOCCOC(=O)/C=C/c1ccc(OC)cc1`, with “inactive”. As to `O=C(O)c1ccccc1NCCc1ccccc1`, the outcome was inactive.

Consider `O=C(O)c1c(O)c(-c2ccccc2)nc2ccccc12`, for which the outcome was inactive.

Tested on in the next experiment: not listed separately
Description: Primary qHTS for inhibitors of La Crosse Virus (LACV) - induced cell death in SH-SY5Y cells (AID 1508616).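 Further: top concentration of the series differs between compounds; higher means more rescue of cells from virus-induced death.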 Conditions: SH-SY5Y LACV cytopathicity rescue, ATP luminescence, 6 d; series mostly up to 4.29 µM. Summed up: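 Rescue of virus-induced death was read as ATPLite luminescence after 6 days at 37C, scaled between DMSO wells with LACV and without virus. Cells were SH-SY5Y, 6000/well, infected at 0.01 MOI after compound addition.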
With `Cc1ccc(N)cc1O`, the outcome was inactive. For `O=C(O)c1ccccc1NCCc1ccccc1`, the molecule was called inactive. Regarding `O=C(O)c1c(O)c(-c2ccccc2)nc2ccccc12`, the outcome was inactive.

Source of the values: PubChem BioAssay (NCATS).
